Measured values reported in the supplement of paper PMC11732987, “Enantioselective OTUD7B fragment discovery through chemoproteomics screening and high-throughput optimisation” (Communications Chemistry, 2025).

Assays:
Experiment in all cases: log2 ratio of Biotin-Ahx-Ub-VS probe labelling (fragment/DMSO); higher = less target engagement (more negative = stronger competition), active = hit call of the paper (q ≤ 0.05, log2 ratio ≤ -1)
Settings in all cases: compound concentration: 200 uM; treatment time: 3 h
[1] = target: T1, USP19 (UniProt O94966)
T1 sequence (whole entry): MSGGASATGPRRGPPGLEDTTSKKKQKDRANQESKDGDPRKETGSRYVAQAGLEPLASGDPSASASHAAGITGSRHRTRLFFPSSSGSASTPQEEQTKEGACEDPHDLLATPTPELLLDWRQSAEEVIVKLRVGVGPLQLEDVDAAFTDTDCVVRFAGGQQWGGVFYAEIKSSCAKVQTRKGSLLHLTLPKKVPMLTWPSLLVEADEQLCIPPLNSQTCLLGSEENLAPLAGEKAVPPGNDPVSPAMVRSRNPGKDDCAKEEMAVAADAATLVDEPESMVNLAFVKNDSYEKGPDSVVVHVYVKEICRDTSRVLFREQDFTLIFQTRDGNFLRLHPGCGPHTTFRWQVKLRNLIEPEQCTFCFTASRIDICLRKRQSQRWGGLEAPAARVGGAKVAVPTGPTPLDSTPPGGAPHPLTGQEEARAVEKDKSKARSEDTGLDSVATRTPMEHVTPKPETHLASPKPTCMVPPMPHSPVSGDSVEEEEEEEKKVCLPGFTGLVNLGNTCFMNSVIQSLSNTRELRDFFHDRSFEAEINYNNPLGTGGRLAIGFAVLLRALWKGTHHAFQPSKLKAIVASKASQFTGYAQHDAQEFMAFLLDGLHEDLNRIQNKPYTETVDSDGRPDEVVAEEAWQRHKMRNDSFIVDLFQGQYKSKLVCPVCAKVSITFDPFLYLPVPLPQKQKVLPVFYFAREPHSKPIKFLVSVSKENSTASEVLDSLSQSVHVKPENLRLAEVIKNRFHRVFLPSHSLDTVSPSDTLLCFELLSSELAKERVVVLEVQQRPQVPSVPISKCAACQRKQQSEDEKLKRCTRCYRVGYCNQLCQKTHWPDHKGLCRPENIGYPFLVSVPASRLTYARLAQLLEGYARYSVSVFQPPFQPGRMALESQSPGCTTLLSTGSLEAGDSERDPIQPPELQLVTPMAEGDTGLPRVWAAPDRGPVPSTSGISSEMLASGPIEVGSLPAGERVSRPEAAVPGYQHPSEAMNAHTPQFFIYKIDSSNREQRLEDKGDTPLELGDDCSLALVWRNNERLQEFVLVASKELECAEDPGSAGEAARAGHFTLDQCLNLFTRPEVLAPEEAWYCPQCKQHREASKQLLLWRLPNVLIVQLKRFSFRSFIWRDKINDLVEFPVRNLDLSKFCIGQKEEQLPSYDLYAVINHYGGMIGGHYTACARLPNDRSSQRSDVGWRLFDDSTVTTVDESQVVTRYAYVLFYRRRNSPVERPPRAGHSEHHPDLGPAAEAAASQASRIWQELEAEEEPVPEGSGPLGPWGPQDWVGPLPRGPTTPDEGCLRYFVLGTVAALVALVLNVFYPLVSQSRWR
How it was run: (§1)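 Using Biotin-Ahx-Ub-VS at 0.5 µM final for 1 h, DUBs were labelled in HEK293T lysate (495 µg per sample) that had first been treated in triplicate with fragment at 200 µM or vehicle for 3 h. NeutrAvidin enrichment, LysC and trypsin digestion and diaPASEF LC-MS/MS followed. Spectronaut label-free quantities were global-median-normalised. Values are average log2 fragment/vehicle ratios by unpaired t-test, using proteins with ≥2 unique peptides.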

[2] = target: T2, USP22 (UniProt Q9UPT9)
T2 sequence (whole entry): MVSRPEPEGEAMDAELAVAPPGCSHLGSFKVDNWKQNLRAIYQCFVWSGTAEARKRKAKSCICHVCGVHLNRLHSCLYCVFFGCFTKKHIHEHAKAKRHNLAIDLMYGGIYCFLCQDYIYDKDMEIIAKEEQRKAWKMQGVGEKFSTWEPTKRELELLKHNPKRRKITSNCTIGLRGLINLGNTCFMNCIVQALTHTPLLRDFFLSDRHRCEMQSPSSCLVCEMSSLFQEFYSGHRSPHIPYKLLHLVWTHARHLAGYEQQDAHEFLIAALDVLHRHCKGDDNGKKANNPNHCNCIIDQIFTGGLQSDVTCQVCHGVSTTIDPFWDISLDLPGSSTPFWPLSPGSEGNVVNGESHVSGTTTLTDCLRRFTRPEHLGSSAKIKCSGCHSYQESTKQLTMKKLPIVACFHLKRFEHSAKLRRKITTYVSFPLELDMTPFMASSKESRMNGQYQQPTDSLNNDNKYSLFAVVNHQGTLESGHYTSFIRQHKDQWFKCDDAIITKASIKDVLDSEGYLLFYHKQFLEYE
How it was run: as §1

[3] = target: USP24 (UniProt Q9UPU5)
How it was run: as §1

[4] = target: T3, USP25 (UniProt Q9UHP3)
T3 sequence (whole entry): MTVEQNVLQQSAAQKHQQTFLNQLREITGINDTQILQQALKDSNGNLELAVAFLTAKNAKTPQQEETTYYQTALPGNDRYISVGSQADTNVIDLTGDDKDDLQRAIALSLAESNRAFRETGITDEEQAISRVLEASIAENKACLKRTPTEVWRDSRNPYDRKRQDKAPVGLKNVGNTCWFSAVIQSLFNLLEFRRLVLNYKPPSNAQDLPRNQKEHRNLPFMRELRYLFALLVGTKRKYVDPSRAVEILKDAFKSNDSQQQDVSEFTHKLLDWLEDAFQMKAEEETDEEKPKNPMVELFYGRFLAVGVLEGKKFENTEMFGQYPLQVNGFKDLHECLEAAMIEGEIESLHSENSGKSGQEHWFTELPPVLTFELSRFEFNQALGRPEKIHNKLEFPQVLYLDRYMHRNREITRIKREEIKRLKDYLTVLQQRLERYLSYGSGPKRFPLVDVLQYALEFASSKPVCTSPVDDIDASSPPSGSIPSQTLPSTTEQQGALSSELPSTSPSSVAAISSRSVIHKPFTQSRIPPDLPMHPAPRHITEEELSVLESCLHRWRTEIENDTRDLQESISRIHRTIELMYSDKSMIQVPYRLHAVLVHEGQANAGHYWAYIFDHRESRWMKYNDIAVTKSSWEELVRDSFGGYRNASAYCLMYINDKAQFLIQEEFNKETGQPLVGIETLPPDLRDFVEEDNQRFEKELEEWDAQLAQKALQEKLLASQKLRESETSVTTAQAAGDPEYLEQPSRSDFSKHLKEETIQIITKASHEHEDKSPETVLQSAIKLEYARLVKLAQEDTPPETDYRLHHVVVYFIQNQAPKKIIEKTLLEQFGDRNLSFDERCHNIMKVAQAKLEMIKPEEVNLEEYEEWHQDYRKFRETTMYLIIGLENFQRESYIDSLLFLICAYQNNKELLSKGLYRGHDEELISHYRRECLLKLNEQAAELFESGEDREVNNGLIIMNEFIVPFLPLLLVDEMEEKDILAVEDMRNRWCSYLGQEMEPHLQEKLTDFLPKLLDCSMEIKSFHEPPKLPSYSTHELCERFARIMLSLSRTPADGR
How it was run: as §1

[5] = target: T4, USP28 (UniProt Q96RU2)
T4 sequence (whole entry): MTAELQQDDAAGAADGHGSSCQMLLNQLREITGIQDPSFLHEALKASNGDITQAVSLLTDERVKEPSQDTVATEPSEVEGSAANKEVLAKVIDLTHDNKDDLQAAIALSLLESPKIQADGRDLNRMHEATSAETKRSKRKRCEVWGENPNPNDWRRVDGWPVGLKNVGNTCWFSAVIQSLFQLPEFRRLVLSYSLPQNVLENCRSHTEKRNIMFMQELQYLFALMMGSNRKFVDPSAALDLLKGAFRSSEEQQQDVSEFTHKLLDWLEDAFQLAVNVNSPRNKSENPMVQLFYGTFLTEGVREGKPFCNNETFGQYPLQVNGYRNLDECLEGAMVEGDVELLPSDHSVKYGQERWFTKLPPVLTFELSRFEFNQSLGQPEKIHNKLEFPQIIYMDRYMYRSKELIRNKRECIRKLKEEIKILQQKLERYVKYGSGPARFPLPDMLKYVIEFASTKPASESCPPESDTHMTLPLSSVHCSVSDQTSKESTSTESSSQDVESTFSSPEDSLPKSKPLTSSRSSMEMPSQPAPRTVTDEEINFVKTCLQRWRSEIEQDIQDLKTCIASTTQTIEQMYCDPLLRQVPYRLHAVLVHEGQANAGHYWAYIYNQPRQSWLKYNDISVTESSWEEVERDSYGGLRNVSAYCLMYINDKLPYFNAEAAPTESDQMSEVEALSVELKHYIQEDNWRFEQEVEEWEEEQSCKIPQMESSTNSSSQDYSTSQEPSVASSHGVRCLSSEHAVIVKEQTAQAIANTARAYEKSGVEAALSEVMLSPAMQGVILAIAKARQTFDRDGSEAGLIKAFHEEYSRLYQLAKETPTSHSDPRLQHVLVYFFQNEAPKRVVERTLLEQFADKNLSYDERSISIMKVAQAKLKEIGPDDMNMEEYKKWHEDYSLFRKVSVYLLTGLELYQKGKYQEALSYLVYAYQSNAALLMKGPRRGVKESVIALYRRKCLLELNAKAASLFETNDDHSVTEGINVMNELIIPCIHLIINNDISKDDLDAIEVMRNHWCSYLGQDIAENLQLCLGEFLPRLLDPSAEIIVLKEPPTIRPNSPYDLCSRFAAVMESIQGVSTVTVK
How it was run: as §1

Measured: log2 ratio of Biotin-Ahx-Ub-VS probe labelling

Sequence of USP24 (Q9UPU5 whole entry): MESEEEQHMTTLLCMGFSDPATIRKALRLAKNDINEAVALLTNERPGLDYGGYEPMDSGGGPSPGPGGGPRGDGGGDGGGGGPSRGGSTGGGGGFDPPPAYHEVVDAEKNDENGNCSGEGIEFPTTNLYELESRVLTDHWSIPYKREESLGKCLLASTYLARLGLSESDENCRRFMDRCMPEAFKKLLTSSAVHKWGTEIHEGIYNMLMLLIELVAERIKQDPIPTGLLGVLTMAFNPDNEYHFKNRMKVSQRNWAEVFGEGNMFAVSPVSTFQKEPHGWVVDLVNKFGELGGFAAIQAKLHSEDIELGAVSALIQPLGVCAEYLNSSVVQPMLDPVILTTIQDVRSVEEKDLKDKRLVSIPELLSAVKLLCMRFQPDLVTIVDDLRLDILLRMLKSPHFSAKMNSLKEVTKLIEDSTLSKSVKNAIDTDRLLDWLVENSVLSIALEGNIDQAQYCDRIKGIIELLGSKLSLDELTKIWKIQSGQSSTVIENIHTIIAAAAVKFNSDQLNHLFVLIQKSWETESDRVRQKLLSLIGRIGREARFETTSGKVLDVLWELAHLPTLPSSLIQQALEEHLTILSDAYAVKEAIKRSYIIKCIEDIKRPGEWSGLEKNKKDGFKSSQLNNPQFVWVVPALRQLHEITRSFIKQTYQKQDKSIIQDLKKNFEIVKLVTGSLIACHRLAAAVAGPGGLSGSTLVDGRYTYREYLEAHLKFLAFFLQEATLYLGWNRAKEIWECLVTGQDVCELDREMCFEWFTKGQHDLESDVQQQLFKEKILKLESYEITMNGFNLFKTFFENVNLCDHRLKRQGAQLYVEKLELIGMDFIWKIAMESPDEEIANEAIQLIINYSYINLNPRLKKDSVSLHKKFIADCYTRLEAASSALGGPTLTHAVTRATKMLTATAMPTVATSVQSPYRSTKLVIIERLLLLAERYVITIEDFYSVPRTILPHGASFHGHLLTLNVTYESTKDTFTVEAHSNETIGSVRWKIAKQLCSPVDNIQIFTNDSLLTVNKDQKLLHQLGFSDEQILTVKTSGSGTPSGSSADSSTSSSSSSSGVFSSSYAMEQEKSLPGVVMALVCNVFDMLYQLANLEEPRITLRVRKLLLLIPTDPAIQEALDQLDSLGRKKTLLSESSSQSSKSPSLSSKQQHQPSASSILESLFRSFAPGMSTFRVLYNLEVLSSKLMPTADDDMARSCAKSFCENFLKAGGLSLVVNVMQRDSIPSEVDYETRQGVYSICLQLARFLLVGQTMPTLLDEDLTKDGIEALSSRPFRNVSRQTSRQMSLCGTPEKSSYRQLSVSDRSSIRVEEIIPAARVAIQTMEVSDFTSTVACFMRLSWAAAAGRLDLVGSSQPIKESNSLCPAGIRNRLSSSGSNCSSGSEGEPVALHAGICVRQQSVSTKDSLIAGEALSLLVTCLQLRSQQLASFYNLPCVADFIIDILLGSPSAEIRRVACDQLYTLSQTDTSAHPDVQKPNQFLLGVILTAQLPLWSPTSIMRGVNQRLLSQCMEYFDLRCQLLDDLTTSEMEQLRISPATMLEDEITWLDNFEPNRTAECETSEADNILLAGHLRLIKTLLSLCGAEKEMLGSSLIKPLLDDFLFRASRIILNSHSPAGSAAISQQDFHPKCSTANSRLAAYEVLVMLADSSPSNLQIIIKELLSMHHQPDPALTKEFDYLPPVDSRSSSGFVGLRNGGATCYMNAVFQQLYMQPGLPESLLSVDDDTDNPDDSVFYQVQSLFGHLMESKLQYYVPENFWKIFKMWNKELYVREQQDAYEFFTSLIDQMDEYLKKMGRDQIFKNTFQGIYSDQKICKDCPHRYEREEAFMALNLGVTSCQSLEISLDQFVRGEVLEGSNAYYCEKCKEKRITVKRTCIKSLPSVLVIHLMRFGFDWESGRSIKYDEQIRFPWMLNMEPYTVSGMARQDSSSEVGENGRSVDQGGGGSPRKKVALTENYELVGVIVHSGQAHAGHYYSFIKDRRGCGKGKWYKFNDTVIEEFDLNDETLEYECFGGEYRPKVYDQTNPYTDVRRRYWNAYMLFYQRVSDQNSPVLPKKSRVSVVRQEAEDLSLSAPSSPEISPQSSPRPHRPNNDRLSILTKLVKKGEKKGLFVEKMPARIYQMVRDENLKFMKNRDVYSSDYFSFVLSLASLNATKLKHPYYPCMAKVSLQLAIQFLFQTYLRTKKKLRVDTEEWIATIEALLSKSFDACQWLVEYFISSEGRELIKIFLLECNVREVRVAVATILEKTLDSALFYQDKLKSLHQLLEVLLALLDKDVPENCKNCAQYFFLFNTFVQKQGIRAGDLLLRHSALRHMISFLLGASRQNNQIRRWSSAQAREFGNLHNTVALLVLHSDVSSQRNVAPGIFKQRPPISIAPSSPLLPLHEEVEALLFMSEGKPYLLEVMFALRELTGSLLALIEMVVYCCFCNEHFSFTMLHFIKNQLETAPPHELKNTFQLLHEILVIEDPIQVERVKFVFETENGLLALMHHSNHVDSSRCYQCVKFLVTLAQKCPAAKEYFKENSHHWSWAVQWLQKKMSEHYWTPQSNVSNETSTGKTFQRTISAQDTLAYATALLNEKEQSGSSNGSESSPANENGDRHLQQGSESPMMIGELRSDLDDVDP

O=C(CCl)Nc1ccccc1C(F)(F)F
inactive: [1] -0.154 | [2] -0.117 | [3] -0.445 | [4] -0.713 | [5] -0.598
